Screens: PubChem BioAssay, National Center for Advancing Translational Sciences (NCATS)
HT1080-NT tox – kills 2HG-producing HT-1080-NT fibrosarcoma cells. HT-1080-NT fibrosarcoma viability, CellTiter-Glo ATP luminescence, 48 h. Potency, µM (titrated, usually from 46.1 µM), for inactives: at the top dose activity, negative = less viability, hits mostly cytotoxic. 360,000 tested, 1.6% active. AID 686970;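 note: NT is the 2HG producing partner of a matched IDH1 knockdown line; 0% = DMSO-treated cells and -100% = media-only wells without cells; nearly all actives have a fitted effect of over 55% in size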
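A 48-hour cytotoxicity screen used HT-1080-NT cells plated 2 hours before compound delivery. ATP-based CellTiter-Glo luminescence measured viability, normalized to DMSO and no-cell controls.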
HT1080 IDH1KD tx – toxicity to HT-1080 IDH1 knockdown cells (counter line) | 360,000 tested, 2% active | Potency, µM (doses to about 46.1 µM), for the others: top-dose activity, negative = toxicity, hits mostly cytotoxic | AID 686971 | HT-1080 IDH1 knockdown viability, ATP luminescence, 48 h;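 note: 0% = DMSO wells and -100% = cell-free medium wells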
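Viability of IDH1-knockdown HT-1080 fibrosarcoma cells was assessed by CellTiter-Glo after 48 h at 37 °C with titrated compound; concentration-effect curves were classified by fit quality and response size.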
ATXN viability – reduces viability in counter-screen for ATXN expression inhibitors; S2 cells (HEK-293 line with an ATXN2-luciferase reporter) viability, CellTiter-Fluor protease fluorescence, 24 h; AID 651635; Potency, µM (highest dose often 56.7 µM), usual class: cytotoxic; 400,000 tested, 0.49% active; note: nearly all actives have a fitted effect of over 40% in size
TGFb inhibitor – inhibitors of TGF-b signaling | HepG2 CAGA-GFP TGF-b/SMAD3 reporter, GFP fluorescence, 18 h; TGF-beta stimulated, 500 pg/mL final | Potency, µM (titrated, usually from 46.1 µM), for inactives: top-dose activity, negative = inhibition, actives largely listed as inhibitors | 410,000 tested, 1.2% active | AID 588855; note: % is set by controls: 0 for no effect and ±100 for the full control effect; nearly all actives have a fitted effect of over 65% in size
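Per well, imaged GFP fluorescence of HEPG2 CAGA-GFP cells gives the signal; cells get compound, then TGF-beta (500 pg/mL final), 18 h at 37 degrees C; %Activity versus -TGF-beta and +DMSO controls.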
ATXN2 expr inh – reduces ATXN2 reporter expression in HEK-293 cells; HEK-293 ATXN2-luciferase reporter, luminescence, 24 h; Potency, µM (top dose mostly 57 µM), without a hit: at the highest dose activity change, negative = inhibition, hits mostly inhibitors; 360,000 tested, 0.72% active; note: % is set by controls: 0 for no effect and ±100 for the full control effect; nearly all actives have a fitted effect of over 55% in size
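qHTS (up to 57 uM final) was run with 24 h compound exposure of reporter cells at 37 °C. Each well was multiplexed: SteadyGlo luminescence measured ATXN2-luciferase expression after a fluorogenic Gly-Phe-AFC viability readout (25 uM final).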
HepG2 tox-1 – HepG2 cytotoxicity, counter-screen for TGF-b inhibitors; HepG2 CAGA-GFP viability, ATP luminescence, 18 h; Potency, µM (top dose mostly 46.1 µM), for inactives: top-dose activity change, negative = cytotoxicity, actives largely listed as cytotoxic; 410,000 tested, 0.76% active; AID 588856
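HepG2 CAGA-GFP cells (1000/well, DMEM with 1% FBS) received compound, then TGF-beta at 500 pg/mL final, and were incubated 18 hours at 37 degrees C. Viability was read by CellTiter-Glo luminescence. Media-only wells were set as complete cell-killing and DMSO as no toxicity.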
TGFb CAGA inh – TGF-b pathway inhibition, cherry-pick retest; AID 720534; HepG2 CAGA-GFP TGF-b reporter, GFP fluorescence, 18 h; cells stimulated with TGF-beta, 500 pg/mL; Potency, µM (series often up to 46.1 µM), for inactives: at the top dose activity, negative = inhibition, most hits filed as inhibitors; shares compounds with TGFb inhibitor; 1,600 tested, 63% active; note: % is set by controls: 0 for no effect and ±100 for the full control effect; nearly all actives have a fitted effect of over 65% in size
HepG2 tox-2 – counter-screen for TGF-b inhibitors: cytotoxicity in HepG2 cells; shares compounds with TGFb inhibitor; HepG2 CAGA-GFP viability, ATP luminescence, 18 h; cells stimulated with TGF-beta, 500 pg/mL; 1,600 tested, 27% active; AID 720535; Potency, µM (doses to about 46.1 µM), for inactives: top-dose activity, negative = cytotoxicity, hits mostly inhibitors; note: % is set by controls: 0 for no effect and ±100 for the full control effect; nearly all actives have a fitted effect of over 70% in size
TGFb CCL64 inh – orthogonal confirmation of TGF-b inhibitors in CCL64 cells | Potency, µM (series often up to 46.1 µM), inactives show at the top dose activity, negative = inhibition, most hits filed as inhibitors | shares compounds with TGFb inhibitor | CCL64 CAGA-GFP reporter, TGF-b stimulated, GFP fluorescence, 18 h | AID 720536 | 1,600 tested, 41% active; note: nearly all actives have a fitted effect of over 65% in size
TGFb COP inh – TGF-b inhibition validated with COP promoter; shares compounds with TGFb inhibitor; HepG2 COP-GFP TGF-b reporter, GFP fluorescence, 18 h; cells stimulated by added recombinant TGF-beta; Potency, µM (highest dose often 46.1 µM), without a hit: at the top dose activity, negative = inhibition, usual class: inhibitors; 1,600 tested, 3% active; note: nearly all actives have a fitted effect of over 70% in size
* marks the source's active call; other numbers are inactive results; i = inactive; ? = inconclusive; · = no result given. Hits are enriched below; roughly 3.8% of the tested compounds scored in any of these assays. Calls come from the whole dose curve; as a rule, active = well fitted curve in the direction sought with a large enough effect; inconclusive = small, poorly fitted or top-dose-only effect, or another doubt; inactive = no such curve, though single readings can be large; an effect the other way counts as inactive or inconclusive. Potency is the fitted concentration of half-maximal effect.

SMILES	HT1080-NT tox	HT1080 IDH1KD tx	ATXN viability	TGFb inhibitor	ATXN2 expr inh	HepG2 tox-1	TGFb CAGA inh	HepG2 tox-2	TGFb CCL64 inh	TGFb COP inh
O=C(CCn1cnc(-c2ccccc2)c1-c1ccccc1)N/N=C/c1ccc(O)cc1	?	?	?	0.4%	-33.9%	-16.0%	·	·	·	·
Cc1ccc(NC(=O)c2ccccc2NS(=O)(=O)c2ccc(Cl)s2)cc1S(=O)(=O)N1CCOCC1	?	?	?	?	?	-51.5%	13µM*	?	8.2µM*	60.9%
Nc1nc(Nc2ccccc2)sc1C(=O)c1ccccc1	?	?	i	5.62µM*	11.4%	-35.9%	3.66µM*	3.66µM*	20.6µM*	21.3%
CCCCCCCCN1C(=O)[C@H](CC(=O)NCC2CCCCC2)C[C@@]2(C(=O)OCC)CCCC=C12	2.5%	-13.6%	?	·	?	·	·	·	·	·
CC(=O)C[n+]1cccc2cc(Cl)ccc21	·	·	·	4.7%	·	1.1%	·	·	·	·
O[C@@H]1CN(CC2CCCCC2)[C@@H](c2ccccc2)C[C@H]1n1cc(C2CC2)nn1	5.7%	4.4%	?	-0.9%	-30.1%	-5.2%	·	·	·	·
N#Cc1c(NC(=O)c2ccc([N+](=O)[O-])o2)sc2c1CCC2	?	?	?	?	?	-25.3%	11.6µM*	9.2µM*	14.6µM*	33.3%
CCCCOC(=O)CCCCCCCCC(=O)OCCCC	·	·	i	·	10.0%	·	·	·	·	·
CC1=C(C(=O)Nc2cccc(F)c2)C(c2ccsc2)C2=C(CC(C)(C)CC2=O)N1 (stereo not given)	?	2.06µM*	?	10µM*	-20.7%	-2.5%	?	-9.9%	-22.4%	-9.8%
COc1cc(C2C3=C(COC3=O)Oc3cc4c(cc32)OCO4)ccc1O (stereo not given)	?	?	?	12.6µM*	-9.0%	-3.7%	-29.7%	7.8%	?	-17.4%
Cc1cnccn1	·	·	·	?	·	-34.5%	·	·	·	·
COc1ccc(NC(=O)CN2CCCN(Cc3ccc(Cl)cc3)S2(=O)=O)cc1Cl	·	·	?	?	0.0%	-21.1%	·	·	·	·
COc1cccc(/C=N/NC(=O)c2ccncc2)c1OC(=O)c1ccc(Br)cc1	?	?	?	?	?	-35.5%	?	-19.7%	?	8.3%
Cn1c(=O)cc(SCC(=O)NCc2ccc(F)cc2)c2ccc(Cl)cc21	·	·	i	-4.6%	5.5%	-20.1%	·	·	·	·
